From PubChem BioAssay
FBW7 activator = activators of human E3 ligase FBW7 | AID 1259310 | 650,000 compounds, 0.13% hits | Q969H0 | normalized activity (activation), % at 26.1 µM | AlphaScreen FBW7–phospho-cyclin E peptide binding, activator screen; in the data active = normalized activity above about 1.9%;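 also: purified mutant Fbw7 with reduced substrate affinity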
GPR151 activ = activates the human receptor GPR151. Q8TDV0. PathHunter beta-arrestin GPR151 cells, luminescence. activation, % at 11.2 µM. 650,000 compounds, 1% hits; in the data active = activation above about 4.9%;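 also: 0% = median of compound wells and 100% = cells with positive control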
MITF primary = inhibitors of human MITF; 650,000 compounds, 0.91% hits; AlphaScreen MITF homodimerization, bead proximity signal; AID 1259374; O75030; inhibition, % at 2.6 µM; in the data active = inhibition above about 50%;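 also: 0% = vehicle wells with protein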
Target sequence (O75030 whole entry, looked up): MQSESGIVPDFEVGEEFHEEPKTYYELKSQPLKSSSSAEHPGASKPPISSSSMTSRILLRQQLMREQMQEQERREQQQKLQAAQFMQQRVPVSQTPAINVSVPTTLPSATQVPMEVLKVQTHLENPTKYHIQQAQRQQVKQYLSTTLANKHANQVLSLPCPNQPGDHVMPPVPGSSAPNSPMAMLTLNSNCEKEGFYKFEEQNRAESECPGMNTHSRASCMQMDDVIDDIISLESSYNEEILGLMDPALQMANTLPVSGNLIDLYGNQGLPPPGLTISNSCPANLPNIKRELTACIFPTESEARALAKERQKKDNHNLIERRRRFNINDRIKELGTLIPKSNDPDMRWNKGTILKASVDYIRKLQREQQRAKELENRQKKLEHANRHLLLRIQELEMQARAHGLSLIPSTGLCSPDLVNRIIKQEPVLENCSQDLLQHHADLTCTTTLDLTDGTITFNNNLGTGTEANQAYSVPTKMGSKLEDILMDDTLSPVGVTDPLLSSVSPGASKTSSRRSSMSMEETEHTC
TEAD-YAP block = TEAD-YAP interaction inhibition | HEK-TIYL cells, TEAD-Gal4/YAP UAS-luciferase luminescence | inhibition, % at 9.12 µM | 640,000 compounds, 1.4% hits | AID 1259422; in the data active = inhibition above about 32%;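 also: 0% = median of test compound wells and 100% = reference inhibitor wells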
Numbers without * were called inactive. The list is not random: actives were taken first. Their share in the collection is about 3.4%.

SMILES | FBW7 activator | GPR151 activ | MITF primary | TEAD-YAP block
CC1(C)CC(NCC(=O)N2c3ccccc3Sc3ccc(C(F)(F)F)cc32)CC(C)(C)N1 | 1 | 1 | -9 | -4
O=C(OCc1ccccc1)c1cc(Cl)ccc1[N+](=O)[O-] | 0 | -1 | 4 | 6
COC(=O)c1ccc2c(c1)N(Cc1ccccn1)C(=O)C(C)O2 (stereo unspecified) | 0 | 1 | 15 | -2
O=C(CCN1N=C(c2ccccc2)CCC1=O)NCc1ccc(Cl)cc1 | 0 | 0 | -3 | -7
COc1ccc(C)cc1-n1c(C)cc(/C=C2/C(=N)N3C=C(C)SC3=NC2=O)c1C | 0 | 0 | -7 | 51*
OC1CCN(Cc2ccc3c(c2)CN(C2CCSC2)CCO3)CC1 (stereo unspecified) | 0 | -1 | -9 | 8
C=CCc1cccc(/C=N/NC(=O)c2ccccc2O)c1O | 0 | -1 | 13 | 42*
COc1cccc(C2=CC(c3ccc(OC)cc3OC)n3nnnc3N2)c1 (stereo unspecified) | 0 | 3 | 2 | 48*
CCN(c1ccccc1)S(=O)(=O)c1ccc(OC)c(N)c1 | 0 | -1 | -7 | 52*
O=C(CN1CCOCC1)NNc1nc(-c2ccccc2)c2cc(Cl)ccc2n1 | 0 | 1 | 3 | 19
O=C(Nc1ccc(-c2nc3ccccc3[nH]2)cc1)c1ccc(=O)n(Cc2ccccc2)n1 | 0 | 1 | 6 | 34*
Cc1ccc(C(=O)N/N=C/c2ccc(O)c(O)c2O)c(C)c1 | -1 | 0 | 57* | -16
COc1ccc(-c2nnc3n2N=C(c2ccc(C)cc2)CS3)cc1OC | 0 | -2 | 15 | 52*
COc1cccc(Nc2nc(C)nc3sc(C)c(C)c23)c1 | 0 | 1 | -5 | 0
Cc1ccc(/C=C/C(=O)Nc2ccc(S(N)(=O)=O)cc2)cc1 | 2 | -1 | 11 | -9
Cc1nc(SCc2ccc(CSc3n[nH]c(C)n3)cc2)n[nH]1 | 0 | -7 | 6 | 83*
COc1c(C(=O)NCc2ccc3c(c2)OCO3)ccc2ccccc12 | 0 | -2 | -7 | 4
Ic1ccc(-c2cn3c(n2)sc2ccccc23)cc1 | 1 | 1 | 14 | -38
CC(C)n1cnc2c(NCc3nc4ccccc4[nH]3)nc(Nc3cnccn3)nc21 | 0 | 0 | 4 | 78*
CC(C)N(Cc1nc(-c2ccccc2)no1)C(=O)CN1C(=O)c2ccccc2C1=O | 0 | 0 | 1 | -3
CCNC(=O)c1cc2c(=O)n3cccc(C)c3nc2n(Cc2ccco2)c1=N | 0 | -2 | 31 | 58*
COc1ccc(Cl)cc1S(=O)(=O)Nc1ccc(-c2ccc(N3CCCCC3)nn2)cc1 | 0 | 3 | 5 | 2
COCCNc1ncc(-c2ccc(OC(F)(F)F)cc2)cn1 | 0 | -1 | 1 | -39
COc1cc(C2C3=C(Nc4ncnn42)c2ccccc2CC3)cc(OC)c1OC (stereo unspecified) | 0 | 1 | 13 | 68*
CS(=O)(=O)N1CCN(Cc2ccccc2)CC1 | 0 | -1 | 4 | -5
SMILES | FBW7 activator | GPR151 activ | MITF primary | TEAD-YAP block
CCCOc1ccc(N/C(N)=N/c2nc(C)cc(C)n2)cc1 | 0 | 0 | 5 | 35*
COc1cc(Cl)cc(/C=N/NC(=O)c2ccccc2O)c1O | -3 | 0 | 45 | 75*
Cc1ccc(CNC(=O)CSCc2ccc(F)cc2)cc1 | 0 | 0 | 2 | -1
COc1cc(CN2CCc3nnc(CCNC(=O)C(C)C)n3CC2)ccc1O | 0 | -1 | -13 | 5
CCCC(=O)Nc1c(-c2ccccc2)nc2ccccn12 | 0 | 0 | 0 | -1
Cc1ccc(NC(=O)c2ccc(NCc3ccc(F)cc3)c([N+](=O)[O-])c2)c(C)c1 | 0 | -1 | 12 | 19
CCN1CCN(C(=O)c2sc3ncnc(N4CCN(c5ccccn5)CC4)c3c2C)CC1 | 0 | 0 | 6 | 19
Cc1nc2c(-c3ccccc3)cnn2c(N)c1-c1ccccc1 | 0 | 1 | 0 | 90*
CN(c1ncccc1CNc1cc(Nc2ccc3c(c2)CC(=O)N3)ncc1C(F)(F)F)S(C)(=O)=O | 0 | 0 | 2 | 35*
COc1ccccc1C(=O)N/C(=C\c1ccc([N+](=O)[O-])cc1)C(=O)Nc1ccc(Br)cc1 | 0 | 0 | 14 | 4
Cc1ccc(C2/C(=C(\O)c3ccccc3)C(=O)C(=O)N2Cc2cccnc2)cc1 (stereo unspecified) | 0 | -1 | 3 | -4
O=C(Nc1ccc(Cc2ccncc2)cc1)c1ccc([N+](=O)[O-])cc1Cl | 0 | -1 | 3 | 36*
COc1ccc(OCCOCCOc2ccccc2C=O)cc1 | 0 | -1 | -7 | 46*
CCN(Cc1ccccc1)c1ccc(/C=N/Nc2ncnc(N)c2[N+](=O)[O-])cc1 | -1 | -4 | 12 | 37*
O=C(Nc1sc2c(c1C(=O)O)CCCCC2)c1ccccc1 | 0 | -9 | 14 | 46*
CC[C@@]1(O)C(=O)OCc2c1cc1n(c2=O)Cc2cc3cc(O)ccc3nc2-1 | 0 | -1 | 12 | 84*
CC(C)c1ccc(NC(=O)C(c2ccc3c(c2)OCO3)N(C)Cc2ccccc2)cc1 (stereo unspecified) | 0 | 0 | 6 | -15
Cn1c2ccccc2c2nnc(N/N=C/c3ccccn3)nc21 | -1 | 0 | 45 | 36*
c1ccc(-c2cn3c4c(nnc3n2)CCCC4)cc1 | 0 | -1 | 18 | 44*
Cc1cc(Cl)ccc1OCC(=O)Nc1ccccn1 | 0 | -1 | 12 | 67*
CCCNc1nc(-c2cccs2)nc2c1ncn2-c1ccsc1 | 0 | -1 | 4 | 14
N#Cc1ccccc1S(=O)(=O)NCC(=O)Nc1ccc2c(c1)OCO2 | 0 | 0 | 4 | 44*
O=C1NC2(CCN(C(=O)c3cccc4cccnc34)CC2)Oc2ccccc21 | 23* | 0 | -2 | -8
O=c1c(O[C@@H]2OC([C@H](O)CO)[C@H](O)[C@H]2O)c(-c2ccc(O)c(O)c2)oc2cc(O)cc(O)c12 (stereo partly specified) | 0 | 1 | 84* | -7
Cc1ccc(/C(N)=N/OC(=O)c2ccc(F)cc2)n1C | 0 | -1 | 20 | -6
